Compound activity deposited in PubChem by several laboratories.
HNF4A DNA FP: change in binding of human HNF4 alpha to DNA; HNF4a-FITC DNA binding, fluorescence polarization, 1 h; activity change, % at 10 µM; 0.3% of 360,000 active; in the data active = activity change above about 30%, passing the limit was not always enough
Myeloid diff MLP: promotes myeloid progenitor differentiation | ER-HoxA9 myeloid progenitors, lysozyme-GFP differentiation, flow cytometry | calls only at 10 µM | 1% of 360,000 active | AID 624256;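 active = normalized GFP-positive differentiation at or above the plate's own cutoff, the solvent-only control mean plus 3 SD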;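 note: cells exposed to compound for four days before flow analysis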
TPT1 inhibitor: blocks Candida albicans tRNA 2'-phosphotransferase; recombinant caTPT1, FP RNA substrate dephosphorylation; inhibition, % at 5 µM; 0.81% of 300,000 active;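 active = inhibition above the mean of all tested compounds plus 3 SD, set per screening campaign, cut at about 24% in these data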;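 note: plate controls were DMSO alone for no effect and ferristatin control at 100 nM for full effect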
Rpn11 inh: blocks the human proteasome subunit Rpn11. O00487. human 26S proteasome, Ub4-pepOG fluorescence polarization; 20S core pre-blocked with epoxomicin. inhibition, % at 20 µM. 0.59% of 360,000 active. AID 588493;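 active = inhibition at 20 µM, scaled to each plate's controls, above about 33%, limit read from the data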
Target sequence (O00487 whole entry, looked up): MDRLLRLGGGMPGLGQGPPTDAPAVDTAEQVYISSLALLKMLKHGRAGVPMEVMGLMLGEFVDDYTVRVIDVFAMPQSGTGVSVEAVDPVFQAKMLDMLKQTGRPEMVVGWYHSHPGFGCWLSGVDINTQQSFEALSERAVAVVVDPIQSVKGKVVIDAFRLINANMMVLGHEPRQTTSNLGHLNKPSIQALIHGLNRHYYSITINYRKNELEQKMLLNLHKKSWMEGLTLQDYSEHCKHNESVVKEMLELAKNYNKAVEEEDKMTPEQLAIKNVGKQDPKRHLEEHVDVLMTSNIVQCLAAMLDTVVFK
Myeloid diff: compounds promoting myeloid differentiation. shares compounds with Myeloid diff MLP. ER-HoxA9 myeloid progenitors, GFP/Mac1 double-positive flow. calls only. 2% of 2,300 active. AID 651706;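 active = share of green or green-and-red cells above 9 and 9% in run 1 or 4 and 3% in run 2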
GFP autofluor: flagged as fluorescent in myeloid differentiation counter-screen. shares compounds with Myeloid diff MLP. ER-HoxA9 myeloid progenitors, no estrogen, GFP autofluorescence flow cytometry; vehicle wells 0%, positive control 100%. fluorescence response, % (no concentration beside the values). 7.4% of 2,300 active;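 active = over 5% cells positive for green fluorescent reporter, or over 2% positive for both it and APC stain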;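 note: range taken on the double positive population between DMSO and positive control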
Active calls of the source: *; i = inactive; nt = no result given; + = active, no number. Only some compounds are listed: those with a hit (about 2.1% of all), similar ones and a draw of the others.

SMILES	HNF4A DNA FP	Myeloid diff MLP	TPT1 inhibitor	Rpn11 inh	Myeloid diff	GFP autofluor
Cc1ccc(C(=O)Nc2cccc(C(=O)N/N=C/c3ccc(O)cc3)c2)cc1	1	+	4	1	i	1
Cc1cc(/C=N/NC(=O)c2ccc(O)cc2)c(C)n1C1CC1	-1	i	3	5	nt	nt
CC1=NNC(=O)c2ccccc2O1	-1	i	2	1	nt	nt
Cn1c(C(=O)NCC2CCCO2)cc2c(=O)[nH]c3ccccc3c21 (stereo not given)	1	i	-1	3	i	1
Cn1c(=O)n(C)c2cc(NC(=O)CSc3nc4ccccc4c(=O)[nH]3)ccc21	0	i	0	7	nt	nt
CCOc1ccc(CCN2C(=O)C(=O)N([C@@H](Cc3ccccc3)CN3CCC[C@H]3CN3C(=O)C(=O)NC[C@@H]3CC(C)C)C[C@@H]2Cc2ccc(O)cc2)cc1	-3	i	nt	nt	i	0
CCc1cc2c(cc3c(=O)n(CC(=O)NCCCN4CCCCCC4)nc(CC)n32)s1	-3	i	0	14	nt	nt
Cc1cc(C)c(C#N)c(SCCS(=O)(=O)c2ccc(Cl)cc2)n1	4	i	-6	11	nt	nt
CC(=O)Nc1cccc(-c2ccnc3c2CC(C)(C(=O)NCc2ccc(N(C)C)cc2)O3)c1 (stereo not given)	-1	+	nt	0	i	0
CCCN(CC(=O)Nc1ccccc1C)C(=O)c1cnc(C)cn1	-3	i	nt	-4	nt	nt
COC(=O)c1scc(C)c1NC(=O)c1ccccc1F	-3	i	0	0	nt	nt
O=C(Nc1ccncc1)c1ccc(Cl)c(S(=O)(=O)N2CCc3ccccc32)c1	2	i	-4	7	i	1
CCC/C=C/c1ccc(CN2C(C(C)C)C(=O)N(Cc3cn(CCC4OCCO4)nn3)CCS2(=O)=O)cc1 (stereo not given)	-3	i	nt	3	i	0
Cc1ccc(C(=O)NNC(=O)c2ccc(S(=O)(=O)N3CCCCC3)cc2)cc1	5	i	nt	-2	nt	nt
COc1ccc(C2NC(=O)c3ccccc3O2)cc1 (stereo not given)	3	i	1	3	nt	nt
COc1ccc(C(=O)NC2CCCCCC2)cc1S(=O)(=O)N1CCCc2ccccc21	-2	i	-5	-4	i	0
Cc1cc(=O)oc2c(CN3CCCC3)c(O)c(Cl)cc12	-3	i	-8	-21	nt	nt
CSc1ncnc2c1ncn2CCCNCCCN1CCCC1=O	0	+	nt	-4	i	1
Cc1nc(NCCc2ccccc2)sc1C(=O)N(C)C	1	i	-1	2	nt	nt
CC(=O)Nc1ccc(S(=O)(=O)NC2(C(F)(F)F)N=C(c3ccccc3)NC2=O)cc1 (stereo not given)	2	i	0	-1	i	0
CC1(C)Cc2c(cnn2-c2ccccc2)C(NC(=O)c2ccoc2)C1 (stereo not given)	4	i	-3	1	nt	nt
CCCc1[nH]n(-c2ccc(F)cc2)c(=O)c1C=Nc1cccc(F)c1	1	i	1	-8	i	2
C=CCc1c(OC)ccc2c1c(S(=O)(=O)c1ccc(C)cc1)cn2COC	-2	i	-5	2	nt	nt
COc1ccccc1C1N(c2ccc(Cl)cc2)C(=O)C2CCCN21 (stereo not given)	7	+	23	13	+	0
Cc1occc1-c1nnc(-c2cc([N+](=O)[O-])cc([N+](=O)[O-])c2)o1	-4	i	1	-3	nt	nt
SMILES	HNF4A DNA FP	Myeloid diff MLP	TPT1 inhibitor	Rpn11 inh	Myeloid diff	GFP autofluor
O=[N+]([O-])c1ccc(/C=N/Nc2ncccc2[N+](=O)[O-])s1	-4	i	0	9	i	0
CCOc1ccccc1Nc1nc2ccc(C)cc2n2cnnc12	4	+	nt	0	+	0
O=C(NCCc1ccccc1)c1ccccc1NS(=O)(=O)N1CCCC1	-1	i	4	-6	i	0
CC(C)(C)c1ccc(C(=O)NC(Cc2ccccc2)C(=O)O)cc1 (stereo not given)	-1	i	-2	0	i	0
Cc1nc(NN)nc(NCc2ccccc2)n1	-3	i	2	-1	nt	nt
N#CC(C(=O)NCCc1ccccc1)c1nc2ccccc2nc1N1CCOCC1 (stereo not given)	49	i	2	nt	nt	nt
CCOc1ccc(OCc2cccc(C(=O)N/N=C/c3cccnc3)c2)cc1	1	i	8	-4	nt	nt
COc1ccc(NC(=O)N2CCCC2C(=O)NCCc2ccccc2)cc1 (stereo not given)	3	i	nt	-5	i	0
CCOC(=O)C1(Cc2cccc(F)c2)CCN(Cc2cnn(CC)c2)CC1	3	i	-2	0	nt	nt
CC(C)(C)C(=O)Nc1nc2c(s1)CN(Cc1ccccc1)CC2	0	i	10	28	i	0
Cc1cccc(CNc2ncnc3ccc(-c4cccnc4)cc23)c1	5	+	nt	-2	i	0
O=c1[nH]cnc2sc3c(c12)CCN(Cc1ccccc1)C3	-4	i	3	-28	nt	nt
COc1ccc(N2CCN(C(=O)c3cccc(NS(=O)(=O)c4cccc(F)c4)c3)CC2)cc1	4	i	nt	4	nt	nt
ClCCn1cnc2c(SCc3ccccc3Cl)ncnc21	4	i	nt	-11	i	4
CN(C)CCNc1ncnc2c1ncn2[C@H]1CN(CCc2ccccc2)C[C@@H](CO)O1	-2	i	nt	2	nt	nt
O=C(NCCO)c1cccc(S(=O)(=O)N2CCCCC2)c1	-2	i	3	-4	i	0
Cc1ccc(N2CCN(S(=O)(=O)c3ccc(C)cc3)CC2)cc1	2	i	1	2	nt	nt
CCOC(=O)c1cccc(-n2cccc2/C=C2\NC(=O)N(CC(=O)O)C2=O)c1	4	i	nt	0	nt	nt
COC(=O)c1ccc(C(=O)OC)c(NC(=O)COC(=O)C2CC2C)c1 (stereo not given)	-2	i	-7	0	nt	nt
CCc1nnc(NC(=O)c2ccc3ccccc3n2)s1	1	i	4	12	nt	nt
CCSc1ncc(Cl)c(C(=O)Nc2ccccc2Cl)n1	-1	i	3	-1	nt	nt
CCOC(=O)C1=CCN(S(=O)(=O)c2ccc(Cl)cc2)C1c1cccc(C)c1 (stereo not given)	-3	i	nt	9	nt	nt
CCCc1ccc(OCc2ccc(C(=O)NN)o2)c(OC)c1	5	+	-2	5	i	0
COc1ccc(/C=C2\SC(=S)N(CCC(=O)NC3CCCC3)C2=O)cc1OC	2	i	1	2	i	0
CCC(C(=O)Nc1c(C)cccc1C)n1c(-c2ccc(-c3ccccc3)cc2)nc2ccccc21 (stereo not given)	0	i	nt	nt	nt	nt
COc1ccccc1NC(=O)CSc1nnnn1-c1ccc2c(c1)OCO2	1	i	3	-14	i	0
COc1cc(CCC(=O)Nc2ccc(S(=O)(=O)NC3=NCCCCC3)cc2)cc(OC)c1OC	-6	i	-1	4	i	0
